# PubChem BioAssay (Tox21)
# Records with an inconclusive call do not appear. Values without a mark were called inactive. Calls come from the whole dose curve.
# Test: qHTS assay to identify small molecule agonists of H2AX - cell viability counter screen (AID 1224847); note: top concentration of the series differs between compounds; nearly all actives have a fitted effect of over 30% in size
# Conditions: CHO-K1 viability, CellTiter-Glo luminescence, 3 h; series mostly up to 154 µM; activity change, negative = cytotoxicity: at the top concentration
# Excerpt: National Center for Advancing Translational Sciences [NCATS]
# NIH Chemical Genomics Center [NCGC]
# U.S. Environmental Protection Agency [EPA]
# National Institutes of Environmental Health Sciences [NIEHS]
# National Toxicology Program [NTP]
# U.S. Food and Drug Administration [FDA]
# HTRF phospho-H2AX (Ser139) assay (Cisbio Bioassays, US) enables the quantitative detection of the histone variant H2AX when phosphorylated on serine 139. When double-stranded DNA breaks, either by ionizing radiation or endogenous physiological processes, H2AX becomes phosphorylated at Ser139. This phospho-Ser139 serves as a sensitive biomarker for the detection of such breaks, localizing the site of DNA repair. So, HTRF phospho-H2AX Ser139 is a pertinent assay to study genome stability, the cell cycle, DNA repair, and it serves as a biomarker for cancer, and to understand aging. Wild type CHO-K1 cells were used to identify the inducers of Phospho-H2AX Ser 139 from the Tox21 compound collections. Also cytotoxicity of the Tox21 10K compound library against the CHO-K1 cell line was tested by measuring the cell viability using CellTiter-Glo assay (Promega, Madison, WI).
# Tox21 Assay Protocol Summary:
# The CHO-K1 cells suspended in culture medium containing 10% FBS were dispensed at 1000 cells/ 3 ul/well in 1536-well white wall/solid bottom plates (Greiner Bio-One North America, NC) using a Multidrop Combi (Thermo Fisher Scientific Inc., Waltham, MA). After the assay plates were incubated at 37C overnight, 23 nl of compounds at 15 concentrations (from 5-48 columns) or positive control (from 1 to 4 columns) were transferred to the assay plates using a Pintool station (Wako, San Diego, CA) into each well resulting in a final DMSO concentration of 0.76%. After 3hr incubation at 37C, 3 uL/well CellTiter-Glo luminescent cell viability reagent (Promega Corporation, Madison, WI) was added using a Flying Reagent Dispenser (FRD) (Aurora Discovery, CA). After incubation at room temperature for 30 min, the luminescence intensity was read using a ViewLux plate reader (PerkinElmer, Waltham, MA).
# % is set by controls: 0 for no effect and ±100 for the full control effect.
row,SMILES,"activity change, negative = cytotoxicity"
1,CCOC(=O)CC1(C)OCC(C)O1 (stereo not given),-0.655%
2,CC1(C)Cc2cccc(N)c2O1,0.585%
3,CC1=C(O)C(=O)C(C)O1 (stereo not given),-0.858%
4,CC(C)=CCC/C(C)=C/COC=O,0.778%
5,CCC[C@@H]1C[C@@H](C(=O)N[C@@H]([C@H]2O[C@H](SC)[C@H](O)[C@@H](O)[C@H]2O)[C@@H](C)O)N(C)C1,-2.01% [at 70.9 µM]
6,C=CC(=O)OCC1CCCO1 (stereo not given),-0.83%
7,C#CCN[C@@H]1CCc2ccccc21,0.132% [at 70.9 µM]
8,OCCN1CCOCC1,4.09%
9,CCCCCCCCCCCCCCC(=O)NC(CO)CCCCCCCCCCCCCC (stereo not given),5.22%
10,CCCCCCCCCOC(=O)c1ccccc1C(=O)OCCCCCCCCC,2.11%
11,COCCc1ccccn1,-1.72% [at 70.9 µM]
12,ONc1ccccc1,-2.35%
13,CCc1occc(=O)c1O,2.64%
14,Cc1ccc(C(C)NC(=O)[C@@H](NC(=O)OC(C)C)C(C)C)cc1 (stereo not given in full),-2.98%
15,COc1cc2c(cc1OC)C(=O)C(CC1CCN(Cc3ccccc3)CC1)C2 (stereo not given),-5.94% [at 70.9 µM]
16,COc1nc(N)nc2nc[nH]c12,0.457%
17,CC(Oc1cc(Cl)ccc1Cl)C(=O)O (stereo not given),8.21%
18,CC1(C)CC(OC(=O)CCCCCCCCC(=O)OC2CC(C)(C)NC(C)(C)C2)CC(C)(C)N1,-4.19% [at 31.6 µM]
19,Cc1ccccc1C(N)=O,-1.08%
20,O=Cc1cc2ccccc2o1,0.0217%

row,SMILES,"activity change, negative = cytotoxicity"
1,Cc1ccc(C)c([N+](=O)[O-])c1,-0.873%
2,[O-][n+]1cccc(/C(Cl)=N/OC[C@@H](O)CN2CCCCC2)c1,1.49% [at 70.9 µM]
3,CCCSSCCC,0.959%
4,C=CCCCCCCCCC(=O)OCCCC,2.49%
5,COC(=O)c1ccccc1C(=O)O,3.1%
6,CC(O)CC(C)O (stereo not given),-1.46%
7,CCO,2.36%
8,CC(=O)O[C@@H]1CC2CCC1(C)C2(C)C (stereo not given in full),-0.063%
9,O=C(O)CONC(=O)c1ccccc1,0.436%
10,COc1ccc2c(c1)c1c3n2CCN(C)C3=NCC1,-2.03% [at 70.9 µM]
11,O=C1c2ccccc2C(=O)c2cc(Cl)ccc21,4.41% [at 14 µM]
12,CC1c2ccccc2CN1NC(=O)c1ccc(Cl)c(S(N)(=O)=O)c1 (stereo not given),1.96% [at 70.9 µM]
13,CCCC(=O)OCCC(C)CCC=C(C)C (stereo not given),0.34%
14,Fc1ccccc1,1.16%
15,O=C(Cl)c1ccccc1[N+](=O)[O-],0.126%
16,O=C(NCN1CCOCC1)c1cnccn1,-3.78% [at 70.9 µM]
17,O=C(O)CSCC(=O)NC1CCSC1=O (stereo not given),0% [at 70.9 µM]
18,C=C(C)[C@@H]1CC=C(C)C(=O)C1,3.97%
19,Cc1ccc(C(=O)O)cc1[N+](=O)[O-],2.14%
20,COC(=O)c1cccc(Cl)c1,-3.2%
